This is one part of a sample in which hits are shown more often than they occur.
Methyltransferases: Primary Screen for Target Class Profiling of Small Molecule Inhibitors of Methyltransferases; purified enzyme, MTase-Glo SAH luminescence; active compounds read low; calls only at 40 µM; 3.9% of 25,000 active; call rule not given here
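Each enzyme was assayed with SAM and its substrate. SAH formation detected by MTase-Glo luminescence; single-point 40 uM screen[…].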
Calls only; ! = not active in a repeat.

`Cc1cccc(-c2n[nH]n3c2nc(=O)c2ccc(C(=O)NCc4ccc5c(c4)OCO5)cc23)c1` gave Methyltransferases inactive.
CCCC1c2ccc(C)n2CCN1C(=O)Nc1cc(Cl)ccc1C(=O)OC (centres undefined) was read as Methyltransferases inactive.
Screening Cc1cccc(CN2C(=O)c3ccccc3CC2(C)C(=O)NCc2ccccc2)c1 (centres undefined) returned Methyltransferases inactive.
For Cc1cc(C)cc(Nc2nc(C)cc3nn(CC(=O)Nc4cccc(Cl)c4)c(=O)n23)c1 the results were Methyltransferases inactive.
O=C(CSc1nnc2n(Cc3ccc(F)cc3)c(=O)c3ccccc3n12)Nc1cccc(F)c1 was read as Methyltransferases inactive.
For C/C=C/c1ccc(O[C@@H]2O[C@H](CO)[C@@H](O)[C@H](O)[C@H]2O)c(OC)c1 the results were Methyltransferases inactive.
`CCOC(=O)c1cc2n(n1)CC(C)(C(=O)NCc1ccccc1OC)N(c1ccc(C)c(Cl)c1)C2=O` (centres undefined) gave Methyltransferases inactive.
`CCCCCc1ccc(/C=C/C(=O)Nc2cc(Cl)ccc2C(=O)O)cc1` gave Methyltransferases active.
Screening N#Cc1ccc(C(=O)NCc2nn(Cc3ccccc3)c3ccccc23)c(F)c1 returned Methyltransferases inactive.
`CC[C@H](C)C(=O)O[C@H]1CCC=C2C=C[C@H](C)[C@H](CC[C@@H]3C[C@@H](O)CC(=O)O3)[C@H]21` gave Methyltransferases active.
CCCCN(CC)CCN1C(=O)c2ccc(-c3ccco3)n2CC1(C)C(=O)NC1CCCCCCC1 (centres undefined) was read as Methyltransferases inactive.
For COc1ccc(-c2cc3n(n2)CC(C)(C(=O)NCc2ccccc2OC)N(c2ccc(OC)cc2)C3=O)cc1 (centres undefined) the results were Methyltransferases inactive.
Cc1ccc(Cn2c(=O)c3ccccc3n3c(CCC(=O)NCCCN4CCOCC4)nnc23)cc1 was read as Methyltransferases inactive.
Screening CCCCN1C(=O)c2cc(C(=O)NCc3ccc(OC)c(OC)c3)nn2CC1(C)C(=O)NC1CCCC1 (centres undefined) returned Methyltransferases inactive.
For COc1ncccc1-c1n[nH]c2c1CC(=O)N(Cc1ccccc1)C2 the results were Methyltransferases inactive.
Screening Cc1noc(C)c1-c1nccc2c(=O)cc(-c3ccccn3)oc12 returned Methyltransferases inactive.
`Cn1nnc(-c2ccc(-c3ccc(N4C[C@H](CO)OC4=O)cc3F)cn2)n1` gave Methyltransferases inactive.
Screening C=C1C(O[C@@H]2O[C@H](CO)[C@@H](O)[C@H](O)[C@@H]2O)CC2C(C)(C)C(O)CCC2(C)C1CC/C(C)=C\CO (some centres undefined) returned Methyltransferases active.
`CC1=C2C3OC(=O)C(C)C3(O)CCC2(C)CCC1` (centres undefined) gave Methyltransferases inactive.
For Cc1ncc(CCCN(C)C)cc1Nc1ncc2c(n1)-c1ccc(C(F)(F)F)cc1NC(=S)C2 the results were Methyltransferases active.
Screening COc1cc(/C=C/c2cc(O)cc(O[C@@H]3O[C@H](CO)[C@@H](O)[C@H](O)[C@H]3O)c2)ccc1O returned Methyltransferases active.
`CCCN1C(=O)c2cc3oc(C)cc3n2CC1(C)C(=O)NC1CCCCCC1` (centres undefined) gave Methyltransferases inactive.
Screening CCCSc1nc(N[C@@H]2C[C@H]2c2ccc(F)c(F)c2)c2nnn([C@@H]3C[C@H](OCCO)[C@@H](O)[C@H]3O)c2n1 returned Methyltransferases active.
For CC(C)n1nc(C#Cc2ccccc2)c2c(N)ncnc21 the results were Methyltransferases inactive.
For CC1(C)CC(=O)c2c(C(F)(F)F)nn(-c3ccc(C(N)=O)c(NC4CCC(OC(=O)CN)CC4)c3)c2C1 (centres undefined) the results were Methyltransferases active!.
CC(C)CCNC(=O)C1(C)Cn2nc(C(=O)NCc3ccc(N(C)C)cc3)cc2C(=O)N1C (centres undefined) was read as Methyltransferases inactive.
`O=C1N[C@@H]2CCN(C(=O)c3ccc(-c4ccccc4)cc3)[C@@H]2C(=O)N1Cc1ccccc1` gave Methyltransferases inactive.
`COc1ccc(-c2n[nH]n3c2nc(=O)c2ccc(C(=O)NCc4ccc(C(C)C)cc4)cc23)cc1` gave Methyltransferases inactive.
Screening COc1ccc(OC)c(N2C(=O)c3cc4ccc(OC)cc4n3CC2(C)C(=O)NC2CCCCC2)c1 (centres undefined) returned Methyltransferases inactive.
COC(=O)N1CCN(Cc2cccc(NC(=O)Nc3ccc(C)nc3)c2F)CC1 was read as Methyltransferases inactive.
For CCCCN1C(=O)c2ccccc2CC1(C)C(=O)NCc1ccccc1 (centres undefined) the results were Methyltransferases inactive.
`O=C(CCc1nnc2n(CCc3ccccc3)c(=O)c3ccccc3n12)NCc1ccccc1` gave Methyltransferases inactive.
Screening CCCn1c(=O)c2ccccc2n2c(SCC(=O)Nc3cc(Cl)ccc3OC)nnc12 returned Methyltransferases inactive.
For COc1cccc(CNS(=O)(=O)c2cc3[nH]c(=O)[nH]c3cc2C)c1 the results were Methyltransferases inactive.
